The panel holds about 83,000 compounds, 20% with a hit somewhere; the sample as a whole holds those more often.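 Plates (96-well) were seeded with cells, treated with compound at one concentration, and incubated for 48 hours before percent growth was determined.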 Calls of active or inactive are those of the source.
These compounds were tested on IGROV1 ovarian (assay: NCI-60 one-dose screen, 48 h (100 = growth as untreated, 0 = no growth, -100 = all killed)). Conditions: 10 µM.
Procedure: Growth inhibition of the IGROV1 human tumor cell line is measured as a screen for anti-cancer activity. Cells are grown in 96 well plates and exposed to the test compound for 48 hours. Compounds are tested at a single concentration, which is 10^-5 M for most compounds. The reported endpoint is percent growth (GI% or GIPRCNT), where numbers from 0 - 100% represent growth inhibition, and numbers from -100% - 0 represent cell death. For example, a value of 40 represents 60% growth inhibition. A value of 0 means no net growth occurred over the course of the experiment. A value of -40 indicates 40% of cells at the beginning of the experiment died by the end of the experiment. A value of -100 means all cells are dead at the end of the experiment.
NCI-60 Human Tumor Cell Lines Screen was performed using the standard one-dose NCI protocol, which is described in more detail at https://dtp.cancer.gov/discovery_development/nci-60/default.htm.
Compounds with GIPRCNT values below 10 were considered active. Activity score was based on GIPRCNT using the following formula: […]
Score is 0 for GIPRCNT values of 100 or above, 50 for GIPRCNT values of 0, and 100 for GIPRCNT values of -100.

Compound | growth
Cc1c(C(=O)N[C@H](CO)Cc2ccccc2)[nH]c2ccc(Cl)cc2c1=O | 106% (inactive)
CC(C)(C)c1ccc(OCCCCCCN2CCNCC2)cc1 | 80.8% (inactive)
O=C(OCc1ncc(-c2ccc(C(F)(F)F)cc2)c(NC2CCCCCC2)n1)c1c(F)c(F)c(F)c(F)c1F | 63.7% (inactive)
COc1ccccc1NC1=C(N2CCCCC2)C(=O)c2ccccc2C1=O | 100% (inactive)
Cc1ccc(S(=O)(=O)Nc2cccc3[nH]c(C(F)(F)F)nc23)cc1 | 51.4% (inactive)
C[C@]12CC[C@H]3[C@@H](CC=C4C[C@@H](O)CC[C@@]43C)[C@@H]1CC[C@@H]2C(=O)C/C=N/O | 76.7% (inactive)
O/N=C1\CCC2CCCCC2C1 (stereo not given) | 105% (inactive)
COc1cc(-c2nc3cc(Cl)c(Cl)cc3[nH]2)ccc1OCC(=O)NN | 86.6% (inactive)
COc1ccc2c(c1)/C(=C/c1cc(OC)c(OC)c(OC)c1)C(=O)N2C | 0.661% (active)
C[n+]1c(/C=C/c2c[nH]c3ccccc23)ccc2ccccc21 | 72.4% (inactive)
Clc1cc(Cl)c(OCCCCCCN2CCNCC2)c(Cl)c1 | 46.6% (inactive)
C#C[C@]1(O)CC[C@H]2[C@@H]3CC[C@H]4CC(F)(F)CC[C@]4(C)[C@H]3CC[C@@]21C | 94.2% (inactive)
COc1ccccc1S(=O)(=O)Nc1ccc2c(c1)CN(C)C(=O)N2 | 24% (inactive)
CCN(CCCNC(=O)Cc1cc(=O)oc2cc(N(C)C)ccc12)CCNc1ccnc2cc(Cl)ccc12 | 94% (inactive)
CN1/C(=C\C(I)C(I)C2=[N+](C)c3ccccc3C2(C)C)C(C)(C)c2ccccc21 (stereo not given) | 25% (inactive)
CCOC(=O)/C(C#N)=C(/C)C1CC1 | 121% (inactive)
CC(Oc1ccc(Cl)cc1)c1ccccc1 (stereo not given) | 96% (inactive)
COc1cc(OC)cc(-c2ccc(-c3ccc(C(=N)N)cn3)o2)c1 | 27% (inactive)
COc1ccc(-c2nsc3c2NC(=O)CC3c2cccc(Cl)c2)cc1 (stereo not given) | 39.2% (inactive)
CC(=O)OCC(COC(C)=O)(COC(C)=O)COC(C)=O | 104% (inactive)

Compound | growth
COc1ccc(-c2cc(/C=C3\C(=O)Nc4cc(Cl)ccc43)[nH]n2)cc1OC | 50.7% (inactive)
Fc1ccc2[nH]c3c(NCCCN4CCOCC4)ncnc3c2c1 | 50.8% (inactive)
CCCCc1ccc(NC(=O)N(CCCl)N=O)cc1 | 97.2% (inactive)
CC(=O)Nc1nc(C)c(C(=O)N/N=C/c2cccn2C)s1 | -1.21% (active)
COc1cc(-c2c(C#N)c(N)n3c(nc4ccccc43)c2C#N)cc(Br)c1OC | 83.5% (inactive)
CC1=CC2OC34COC3CC(OC(=O)C(F)(F)F)C4(C)C2(C)CC1 (stereo not given) | 119% (inactive)
COc1ccc2oc(=O)cc(C(c3ccc[nH]3)c3ccc[nH]3)c2c1 | 25.5% (inactive)
COc1cc(-c2nc3ccc(C)cc3[nH]2)ccc1OCc1nnc(-c2ccc(CC(C)C)cc2)o1 | 91.4% (inactive)
C[N+]1(CC2CO2)CCCCCC1 (stereo not given) | 112% (inactive)
COC(=O)[C@]12CC[C@@H](C)[C@H](C)[C@@H]1C1=CC[C@@H]3[C@@]4(C)CC(=O)[C@H](O)[C@@]5(C)COC(=C45)C[C@@]3(C)[C@]1(C)CC2 | -44.9% (active)
COc1cc2c3c(cccc3c1)C(=O)N(CCN1CCCC1)C2=O | 23.5% (inactive)
CC(=O)Oc1c(C)c(C)c2c(c1C)CCC(C)(CC(=O)OCCCCCCCCCCC[P+](c1ccccc1)(c1ccccc1)c1ccccc1)O2 (stereo not given) | -46.2% (active)
Cc1nc2sccn2c1-c1csc(Nc2cccc(Cl)c2C)n1 | 62% (inactive)
Cc1ccccc1[P+](Cc1ccccc1)(c1ccccc1)c1ccccc1 | 14.3% (inactive)
CCCCCCCCCCCCCC[n+]1ccccc1 | -60.4% (active)
O=[N+]([O-])c1ccc(Br)o1 | 101% (inactive)
COc1ccc(C2C=C(c3ccc(Cl)c(Cl)c3)N=C3SC(C)=CN32)cc1 (stereo not given) | 86.8% (inactive)
C=CCn1ccc(=O)nc1SC | 120% (inactive)
CCCCCCCCCCCCCCCCCBr | 103% (inactive)
COc1cc(C2c3cc4c(cc3C(O)C(CO)C2CO)OCO4)cc(OC)c1OC (stereo not given) | 13.9% (inactive)

— PubChem BioAssay (NCI)
